# Compounds without any hit were thinned out: in the full panel of roughly 79,000, 15% have a hit. Values without a mark were called inactive. Activity calls are given as the source filed them. No stated cut-off is given here; in the data, active means growth inhibition above about 70%; inactive means the rest.
# Columns and labels:
# [1] = NCI Yeast Anticancer Drug Screen. Data for the rad50 strain (AID 155);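 further: 0% = growth of vehicle-only cultures of the same strain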; settings: S. cerevisiae rad50 strain growth inhibition; at 50.0 µM; hits give high values
# Summary of the method: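 Readout: growth inhibition relative to vehicle-treated cultures. Compound exposure was carried out in a genetically defined yeast strain deficient in DNA damage repair.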
# [2] = NCI Yeast Anticancer Drug Screen. Data for the mec2-1 strain (AID 157); settings: S. cerevisiae mec2-1 strain, at 50.0 µM, hits give high values
# Summary of the method: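 mec2-1 yeast strain, carrying an alteration in DNA damage repair or cell cycle control, was exposed to compounds; growth inhibition was measured relative to vehicle-treated controls.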
# [3] = NCI Yeast Anticancer Drug Screen. Data for the sgs1 mgt1 strain (AID 161);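 further: 0% = growth of cultures given vehicle only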; settings: S. cerevisiae sgs1 mgt1 strain, at 50.0 µM, hits give high values
# Summary of the method: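 This yeast growth screen uses a strain with defined DNA-repair lesions; compound-treated growth is compared with vehicle-treated growth.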
# [4] = NCI Yeast Anticancer Drug Screen. Data for the cln2 rad14 strain (AID 165);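 further: 0% = growth equal to vehicle treated cultures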; settings: S. cerevisiae cln2 rad14 strain, at 50.0 µM, hits give high values
# Summary of the method: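 Yeast carrying cln2 and rad14 alterations (cell cycle control and DNA damage repair) were exposed to compounds. Growth inhibition was measured against vehicle-treated controls.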
# [5] = NCI Yeast Anticancer Drug Screen. Data for the bub3 strain (AID 167); settings: S. cerevisiae bub3 mutant strain, at 50.0 µM, hits give high values
# Summary of the method: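 Readout: yeast growth inhibition, expressed relative to vehicle-only wells. The test organism is a mutant strain from a panel with lesions in DNA repair or checkpoint genes.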
# [6] = NCI Yeast Anticancer Drug Screen. Data for the mlh1 rad18 strain (AID 175); settings: S. cerevisiae mlh1 rad18 strain growth inhibition; at 50.0 µM; hits give high values
# Summary of the method: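 Growth inhibition of the yeast strain was measured after compound exposure and expressed relative to vehicle-treated controls. The strain carries defined defects in DNA damage repair.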
SMILES,growth inhibition [1],growth inhibition [2],growth inhibition [3],growth inhibition [4],growth inhibition [5],growth inhibition [6]
OC1CC2CCC(C1)N2c1ccccc1 (stereo not given),2.35%,4.95%,16.6%,-29.9%,19.1%,14.3%
CCOC(=O)C(C)(C)c1ccc(OC)cc1,-14.2%,-3.6%,-8.6%,-18.9%,2.6%,-16.2%
CC1=CC(C)(C)NC(=S)N1c1ccc(O)cc1,0%,-14.8%,11.3%,-24.8%,6.8%,15.8%
NC(=O)Cc1[nH]ccc1C(=O)O,9.4%,-9.75%,-0.05%,-18.6%,-4.15%,12.1%
CCC(CC)OC(=O)Nc1cccc2ccccc12,-16.4%,-9.65%,-5.75%,-55%,4.9%,-14.6%
CCOC(=O)c1nnsc1NC(=O)Nc1ccc(Cc2ccc(NC(=O)Nc3snnc3C(=O)OCC)cc2)cc1,-14.3%,8.25%,12.2%,18.3%,5.45%,10.3%
CCOC(=O)C1=CN(Cc2ccccc2)C2ON=C(c3ccc(Cl)cc3)C2C1 (stereo not given),0.05%,2.3%,-11.8%,-2.35%,-0.75%,-0.6%
O=[N+]([O-])c1ccc(OCCCCCBr)c(Cl)c1,-1.95%,47.1%,70.3% (active),-26.7%,66.2%,54.7%
Cc1ccc2c(c1)C(c1ccccc1)(c1ccccc1)N(c1ccccc1)S2(=O)=O,51.2%,34.2%,64.7%,25.2%,20.5%,58.6%
Cc1cccc(-c2nnc3s/c(=C\c4ccc5c(c4)OCO5)c(=O)n23)c1,-20.1%,-12.2%,-1.45%,11.7%,4.35%,0.65%
CC1OC(n2cc(Cl)c(=O)[nH]c2=O)C=C(OC(=O)c2ccccc2)C1=O (stereo not given),-18.6%,-27.4%,-24.9%,-16.8%,-22.4%,-28.9%
Cc1ccc(C2=Nn3c(nc4sc5c(c4c3=O)CCCC5)SC2)cc1,-25.7%,-19.4%,-39.1%,-5.9%,-27.4%,-21.8%
CC1c2[nH]c3ccccc3c2CC1C(=O)O (stereo not given),10.3%,12.6%,5.25%,-13.2%,-9.8%,-5.35%
O=c1[nH]c(-c2ccccc2)nc2cc([N+](=O)[O-])c(/C(Cl)=C/c3ccccc3)cc12,28.8%,14.4%,13.8%,12.1%,-1%,33.8%
CCOC(=O)C(CC(CC(C(=O)OCC)C(=O)OCC)=C(C)C)C(=O)OCC,36.1%,0.65%,15%,-14.5%,24.2%,15.4%
COc1ccccc1N=Nc1c(-c2ccccc2)nn(C(N)=S)c1-c1ccccc1,35%,-5.75%,19.4%,12.2%,-0.05%,6.6%
Nc1c(Br)c(Cl)c(Br)c2c1-c1ccc(Cl)cc1C2,-13.1%,-4.8%,-1.4%,-19.9%,7.15%,5.05%
O=Cc1cccc(OC(=O)Nc2ccccc2)c1,39%,24.8%,24.5%,-17.5%,17.1%,0.95%
Cc1cn(C)c2c1-c1c(cnn1-c1ccccc1)CC2,15.6%,3.75%,44%,-2.4%,4.8%,23.4%
COC(=O)[C@H]1C=C[C@@H](C)n2c(=O)c3ccccc3c(=O)n21,-9%,15.4%,-1.4%,-9.75%,-19.1%,-6.8%

SMILES,growth inhibition [1],growth inhibition [2],growth inhibition [3],growth inhibition [4],growth inhibition [5],growth inhibition [6]
O=C(/C=C\c1cccc2ccccc12)c1cccc2ccccc12,35.5%,12.8%,0.55%,-4.75%,23.1%,34.4%
CS1(=O)=NC(=O)C(N2C(=O)c3ccccc3C2=O)CC1 (stereo not given),0.6%,4.9%,-0.95%,-17.4%,13.2%,5.5%
COc1ccc(/C=C2\N=C(c3ccccc3)N(Nc3nnc(NN4C(=O)/C(=C/c5ccc(OC)cc5)N=C4c4ccccc4)c4ccccc34)C2=O)cc1,-9.4%,-10.3%,1.65%,8.7%,-21.4%,4.35%
Cc1nc(N)[nH]c(=O)c1Cc1ccc(Cl)cc1Cl,-1.65%,-1.15%,-5.7%,-44.4%,-12.6%,8.55%
CCN(Cc1ccccc1)c1ccccc1C,12%,-6.85%,10.8%,0%,7.65%,1.45%
CC(C)=CCC\C(C)=C/C=C/C(C)=C\C=C\C(C)=C/C=C/C=C(C)\C=C\C=C(C)/C=C/C=C(/C)CCC=C(C)C,7.15%,-30.8%,-29%,30.9%,-30.6%,20.2%
[NH-]c1ncnc2c1N=C[N+]2=CC=CCO,-1.6%,-17%,-19.7%,-7.6%,-28.4%,-10.7%
O=C1CC(=O)N2CCCCC2N1 (stereo not given),-17.7%,-5.15%,-0.25%,-10.9%,6.4%,-25.7%
COc1cc(CCl)c(OC)cc1Cl,8.6%,0.9%,-1.4%,-35.6%,13.6%,-28.4%
COC(=O)N/N=C/c1ccc(NC(C)=O)cc1,7.8%,0%,-13.8%,-75.6%,-4.95%,-5%
CN(/N=C/c1ccnc2ccccc12)c1ccc([N+](=O)[O-])cc1[N+](=O)[O-],-31.3%,-10.9%,-19.5%,8.1%,-6.95%,-12.6%
O=C(c1ccco1)N(C(=S)N1CCN(c2ccccc2)CC1)C1CCCCC1,16.4%,25.4%,26.4%,36%,24.4%,19.1%
CCCC(C)C(=O)OCCOCC (stereo not given),4.55%,2.8%,-1.5%,-32.4%,9.3%,49.9%
CCOC(=O)c1cnc(=S)n(CCC(C)C)c1N,-11.2%,8.25%,12.7%,-40.5%,2.9%,4.95%
NC(=O)c1c[nH]c(=O)cc1O,-5.35%,-13.6%,50.2%,18.8%,7.3%,0%
CCOC(=O)NC(CCl)NC(=O)OCC,-11.7%,-5.6%,-2.05%,-77%,6.4%,-35.5%
COc1c(CCl)cc(-c2sc3ccccc3c(=O)c2CCl)cc1CCl,-7.25%,-7.3%,1.1%,2.85%,-1.8%,1.85%
CCOC(=N)CC(=O)NC(C)c1ccccc1 (stereo not given),2.25%,-3.6%,-6%,14.3%,0.15%,1.85%
CC(C)CC1CC(=O)C(=O)C(CC(C)C)C1 (stereo not given),8.25%,0.5%,3.45%,-17.5%,3.95%,-1.05%
O=C(Nc1nc(C23CC4CC(CC(C4)C2)C3)cs1)c1cc2cc(Cl)ccc2oc1=O,-32.2%,-37.5%,-2.35%,10.6%,-28.1%,-38%

# From PubChem BioAssay (NCI)
